# In PubChem BioAssay (Tox21):
# Results filed as inconclusive are left out. Calls of active or inactive are those of the source. Calls come from the whole dose curve; as a rule, active = well fitted activation curve with a large enough effect in the repeat runs; inconclusive = weak or mixed curves; inactive = no such curve, though single readings can be large or run the other way.
# Test: qHTS assay to identify small molecule agonists of the estrogen related receptor signaling pathway with the pleiotropic PPARgamma coactivator (PGC) (AID 1224823)
# Conditions: ERR/PGC reporter cell line, luciferase agonist mode; series mostly up to 46.1 µM; activation: at the top concentration
# Method in brief: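 PGC/ERR reporter cells seeded 6 h, then exposed to compounds (23 nL in DMSO) for 18 h at 37 C. One-Glo luciferase luminescence read after 30 min at room temperature.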
# % is set by controls: 0 for no effect and ±100 for the full control effect.
row,SMILES,activation
1,CN1C2CCC1CC(OC(c1ccccc1)c1ccccc1)C2 (stereo unspecified),-7.39% (inactive)
2,NS(=O)(=O)c1ccc(-n2nc(C(F)(F)F)cc2-c2ccc(Cl)cc2)cc1,-3.53% (inactive)
3,NCCCNCCCCNCCCN,2.97% (inactive)
4,N[C@H](C(=O)O)c1cc(O)cc(O)c1,-5.25% (inactive)
5,N[C@@H](Cn1ccc(=O)c(O)c1)C(=O)O,1.68% (inactive)
6,COc1cc(OC)c(/C=C2/C(=O)Nc3ccccc32)c(OC)c1,-17% (inactive)
7,O=C(c1ccc2c(c1)OCCO2)N1CCCCC1,5.13% (inactive)
8,CNC(=O)c1cc2c(cn1)[nH]c1ccccc12,9.19% (inactive)
9,CN1CCc2ccccc2Cc2[nH]c3ccccc3c2CC1,-2.6% (inactive)
10,C[C@H](NC(=O)/C(C#N)=C/c1ccc(O)c(O)c1)c1ccccc1,11% (inactive)
11,Oc1cc2c(cc1O)C(c1ccccc1)CNCC2 (stereo unspecified),-13.5% (inactive)
12,Oc1ccc(-c2nc(-c3ccc(F)cc3)c(-c3ccncc3)[nH]2)cc1,-5.23% (inactive)
13,C[C@](Cc1ccc(O)c(O)c1)(NN)C(=O)O,0.688% (inactive)
14,CSc1ccccc1N1CCN(CCCCCC(=O)NC2CCCc3ccccc32)CC1 (stereo unspecified),-11% (inactive)
15,NCCCC(=O)O,-6.36% (inactive)
16,COc1ccc(Br)cc1S(=O)(=O)NC(=O)/C=C/c1ccccc1Cc1ccc2ccccc2c1,16.9% (inactive)
17,O=c1[nH]c2ccccc2c2ccccc12,3.7% (inactive)
18,Oc1ccc2ccccc2c1SSc1c(O)ccc2ccccc12,-12.8% (inactive)
19,CSc1nc(N)c2ncn([C@@H]3O[C@H](COP(=O)(O)OP(=O)(O)O)C(O)[C@H]3O)c2n1 (stereo partly specified),6.31% (inactive)
20,CN(C)CCCC1(c2ccc(F)cc2)OCc2cc(C#N)ccc21 (stereo unspecified),5.78% (inactive)
21,O=C1NC(=O)/C(=C/c2ccc3nccnc3c2)S1,-15.5% (inactive)
